This is a sample that favours compounds with a hit; in the whole collection about 9.4% have one here.
ELG1 genotoxic: inducers of genotoxicity in HEK293T ELG1-luciferase cells; Potency, µM (series often up to 46 µM), without a hit: top-dose activity change, positive = activation, actives largely listed as activators; 330,000 compounds, 1.3% hits; HEK293T ELG1-luciferase reporter, luminescence, 16 h; AID 504466; also: % of control where 0% means no effect; nearly all actives have a fitted effect of over 60% in size
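DMSO vehicle served as control against compound-treated ELG1-luciferase HEK293T cells; exposure lasted 16 hr at 37 °C and 5% CO2, followed by ONE-Glo luminescence detection after 30 min.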
ELG1 DNA repair: blocks ELG1-dependent DNA repair in HEK293T cells; HEK293T ELG1-luciferase reporter, luminescence, 16 h; DNA damage induced by 5-fluorouridine; Potency, µM (top dose mostly 46.1 µM), inactives show at the top dose activity change, negative = inhibition, actives largely listed as inhibitors; 330,000 compounds, 2.3% hits; AID 504467; also: % is scaled to controls: 0 for no effect and ±100 for the full control effect; nearly all actives have a fitted effect of over 55% in size
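Reporter activity after DNA damage by 5-fluorouridine is monitored. Compound-treated cells incubate 16 hr at 37 °C, then ONE-Glo is added for 30 min before luminescence reading.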
NPC1 prom act: activators of NPC1 promoter. 320,000 compounds, 2.4% hits. Potency, µM (top dose mostly 9.22 µM), inactives show at the highest dose activation, usual class: activators. Huh7 NPC1 promoter luciferase reporter, 24 h. AID 485313; also: % of control where 0% means no effect; nearly all actives have a fitted effect of over 60% in size
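Luciferase expression driven by the NPC1 promoter was measured in stably transfected Huh7 cells after a 24 h compound incubation, using a luciferase reagent and a luminescence read.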
SMN2 splice up: enhancers of SMN2 splice variant expression; Potency, µM (titrated, usually from 46.1 µM), for the others: at the top dose activity change, positive = activation, hits mostly activators; 210,000 compounds, 2.8% hits; HEK293 SMN2-luciferase splicing reporter, luminescence, 30-36 h; AID 1458; also: % of control where 0% means no effect; nearly all actives have a fitted effect of over 55% in size
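qHTS luciferase splicing reporter: luminescence rises when SMN2 exon 7 is included in transfected HEK293 cells. Compound exposure lasted 30-36 h at 37C, with 4.5 mM final sodium butyrate as control, followed by a ONE-Glo read.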
Rab9 promoter act: activators of Rab9 promoter; Potency, µM (doses to about 9.22 µM), for the others: at the top dose activation, negative = inhibition, most hits filed as activators; AID 485297; Huh7 Rab9 promoter-luciferase reporter, luminescence, 24 h; 320,000 compounds, 2.8% hits; also: % of control where 0% means no effect; nearly all actives have a fitted effect of over 60% in size
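Luminescence from Amplite-detected luciferase (10 minutes, ambient) reports Rab9 promoter activation. Before that, stable Rab9-luciferase Huh7 cells (1500/well, reduced-serum OP-MEM I plus 10% FBS) were exposed to compound for 24 hours at 37C.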
FLuc modulator: inhibits or activates purified firefly luciferase, miR-21 counter-screen | P08659 | Potency, µM (doses to about 57.5 µM), without a hit: at the top dose activity change, negative = inhibition, usual class: inhibitors | purified FLuc, Km substrates, luminescence inhibition | 360,000 compounds, 6.9% hits;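 also: plate controls were vehicle for no effect and reference inhibitor for full effect; nearly all actives have a fitted effect of over 55% in size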
Target sequence (P08659 whole entry, looked up): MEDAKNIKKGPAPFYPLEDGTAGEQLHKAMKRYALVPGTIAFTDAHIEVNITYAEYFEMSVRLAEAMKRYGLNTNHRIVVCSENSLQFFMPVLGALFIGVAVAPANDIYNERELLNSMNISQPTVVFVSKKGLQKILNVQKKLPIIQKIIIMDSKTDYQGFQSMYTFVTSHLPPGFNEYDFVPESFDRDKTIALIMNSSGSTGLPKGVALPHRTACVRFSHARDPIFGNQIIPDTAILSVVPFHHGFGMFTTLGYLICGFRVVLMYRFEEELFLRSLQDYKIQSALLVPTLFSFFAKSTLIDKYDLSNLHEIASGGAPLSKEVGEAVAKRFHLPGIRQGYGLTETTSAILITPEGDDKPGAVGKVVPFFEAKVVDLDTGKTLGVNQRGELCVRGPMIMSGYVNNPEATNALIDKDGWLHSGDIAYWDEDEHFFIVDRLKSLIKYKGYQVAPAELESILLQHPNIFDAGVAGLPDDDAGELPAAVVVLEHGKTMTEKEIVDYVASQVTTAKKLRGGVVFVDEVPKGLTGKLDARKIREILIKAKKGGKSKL
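Purified P. pyralis luciferase (10nM final) with 10uM D-luciferin and 10uM ATP (Km levels) in 50mM Tris acetate pH 7.5, 10mM Mg acetate, 0.01% Tween-20, 0.05% BSA; qHTS 6-point titration, ~60 µM downward; luminescence read.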
* hit, by the source's call; u = inconclusive; x = not tested or not shown; [ ] = remark or other dose. Calls follow the shape of the dose curve; as a rule, active = well fitted curve in the direction sought with a large enough effect; inconclusive = small, poorly fitted or top-dose-only effect, or another doubt; inactive = no such curve, though single readings can be large; an effect the other way counts as inactive or inconclusive. Potency is read from the fitted curve at half-maximal effect.

SMILES	ELG1 genotoxic	ELG1 DNA repair	NPC1 prom act	SMN2 splice up	Rab9 promoter act	FLuc modulator
CSc1ccccc1C(=O)Nc1ncc(C)s1	14%	u	-1%	-6%	-1%	u
O=C(Nc1ccccc1)c1ccccc1O	u	u	26%	-4%	26%	11µM*
CC1CCc2sc(C(=O)NC(C)C3CCCO3)cc2C1 (stereo not given)	u	u	u	x	u	11µM*
COc1cccc(NC(=S)N/N=C2/CCCCc3ccccc32)c1	14%	u	10%	28µM*	24%	13µM*
COc1cc(CN(C(=O)c2ccc(C)cc2)c2ccccn2)cc(OC)c1OC	x	x	x	x	x	6%
O=C(Nc1nnc(SCc2ccccc2)s1)c1cc2c(s1)CCCC2	u	u	10%	-35%	20%	u
COc1ccc(/C=C(\C#N)C(N)=O)c(OC)c1	x	x	x	-2%[9.22 µM]	x	x
O=C(/C=C/c1ccccc1)Nc1ccc(CN2CCOCC2)cc1	17%	u	18%	29%	u	12µM*
O=C(NCc1ccc(F)cc1)c1ccc(CS(=O)Cc2ccc(Cl)cc2)o1 (stereo not given)	x	x	x	x	x	-9%
COc1ccccc1CCNS(=O)(=O)c1ccc(N2CCCCS2(=O)=O)cc1	x	x	x	x	x	6%
Cn1c(=NC(=O)c2cccc([N+](=O)[O-])c2)sc2ccccc21	0.82µM*	u	u	1.6µM*	2.8µM*	0.34µM*
CC1CCN(C(=O)CSc2nc3ccccc3[nH]2)CC1	u	u	2.5µM*	16µM*	3.2µM*	24µM*
CCCCN(C(=O)CSc1n[nH]c(-c2ccc(C)cc2)n1)c1c(N)n(CCCC)c(=O)[nH]c1=O	u	18%	-1%	x	-3%	8.5µM*
Cc1ccc(Nc2nnc(-c3ccc4c(c3)OCO4)o2)c(C)c1	u	u	u	10%[9.22 µM]	u	8.5µM*
CN(C)S(=O)(=O)c1cccc(N=c2scc(-c3ccc4c(c3)NC(=O)CO4)n2CC2CCCO2)c1 (stereo not given)	-32%	23µM*	1%	-53%	-5%	6%
Cc1cccc(NC(=O)COc2ccc3c(c2)CCC3)n1	17%	u	25%	x	u	11µM*
O=C(Nc1ccc2c(c1)OCCO2)C(=S)NCc1ccccc1	10%	u	17%	u	25%	6µM*
CCOc1cccc2cc(C(=O)NCc3ccc(OC)cc3)c(=N)oc12	u	3%	0%	x	1%	-5%
COc1ccc(/C=C2\CCC/C(=C\c3ccc(OC)c(OC)c3OC)C2=O)c(OC)c1OC	0%	23µM*	1%	x	1%	1%
O=C(Cc1ccc(F)cc1)OCC(=O)c1cc2ccccc2o1	1%	4%	9%	7%	2%	21µM*
CCc1c(-c2ccccc2)nc2nc(C)c(C)nn12	13%	u	2%	-17%	7%	u
Cc1cc(Cl)ccc1OCC(=O)Nc1cccc(S(=O)(=O)NC2=NCCCCC2)c1	-5%	8%	8%	x	1%	13µM*
c1ccc(-c2nnn(CCN3CCCCC3)n2)cc1	x	x	x	-11%[9.22 µM]	x	x
CCCCN(CC)CCNC(=O)C1CCCN(c2ncnc3onc(C)c23)C1 (stereo not given)	x	x	x	x	x	-2%
CC1(C)CC(=O)C(N=Nc2ccc(C(F)(F)F)cc2[N+](=O)[O-])=C(O)C1	0%	27%	14%	x	-1%	-7%
SMILES	ELG1 genotoxic	ELG1 DNA repair	NPC1 prom act	SMN2 splice up	Rab9 promoter act	FLuc modulator
COc1ccc(C(=O)Oc2c(CN3CCOCC3)cc(Cl)c3cccnc23)cc1	-11%	u	1%	-73%	0%	1%
CC(=O)Nc1ccc(NC(=O)CCC(=O)c2ccc(C)cc2)cc1	x	x	x	x	x	-3%
COc1ccc(C(=O)Nc2cccc(-c3ccc4nncn4n3)c2)cc1	-6%	11%	-3%	-5%	-4%	17µM*
Cc1[nH]n(-c2cccc3ccccc23)c(=O)c1/C=N/c1sc2c(c1C#N)CCC2	-6%	16%	u	-8%	0%	-4%
O=C1N[C@@H](c2ccccc2)COC(=O)[C@@H](Cc2ccc(F)cc2)CC/C=C/C[C@H]1CC(=O)N(CCO)Cc1ccccc1	-12%	15µM*	x	x	x	x
COc1cccc2c1Oc1ncccc1N(C(=O)CCC(=O)NCCC(C)C)C2	x	x	x	x	x	-2%
O=C(CSc1ccccn1)Nc1ccc(NC(=O)CSc2ccccn2)cc1	2%	5%	-5%	-1%	0%	-9%
O=C(CCS(=O)(=O)c1cccs1)Nc1ccc(C(=O)NCc2ccc(F)cc2)cc1	1%	-18%	0%	-15%	12%	-3%
CCc1nc(SCC(=O)N2CCN(C(=O)c3ccco3)CC2)c2c3c(sc2n1)CCCC3	-25%	u	3%	-29%	3%	17µM*
Cc1ccc(-n2c(=O)c3oc4ccccc4c3n(Cc3ccccc3)c2=O)cc1C	x	x	x	x	x	4%
COc1ccc(-c2noc(CCCc3ccccc3)n2)cc1OC	3%	7%	-1%	5%	-2%	u
Cc1cccc(NC(=O)COc2ccc3oc4c(c3c2)CCCC4)n1	27%	u	16%	3%	-4%	u
COc1ccc(-n2c(C)nc3c(cnn3-c3ccc(Cl)cc3)c2=O)cc1	-11%	18µM*	-11%	-50%	-8%	-9%
COc1ccc(C(=O)/C=C/c2ccc(C)cc2)c(OC(=O)c2ccc([N+](=O)[O-])cc2)c1	6%	u	25%	5%	21%	6.7µM*
COc1cccc(NC(=O)C2CCC(CNS(=O)(=O)c3ccc4c(c3)CCCC(=O)N4)CC2)c1 (stereo not given)	x	x	x	x	x	-6%
O=C(CSCc1ccccc1F)NCc1ccccc1	u	u	u	u	u	24µM*
COc1ccc(N2C(=O)c3ccccc3NC2c2ccc(OC)c(COc3ccccn3)c2)cc1 (stereo not given)	u	u	u	13µM*	u	-2%
O=C(c1cc(C(F)(F)F)cc(C(F)(F)F)c1)N1CCC2(CC1)CN(c1ccccc1)C2	x	x	x	-20%	x	x
COc1ccc2nc(SCc3cccc(C)c3)nc(C)c2c1	u	u	u	20µM*	4µM*	11µM*
CC(=O)Oc1ccc(N(C(C)=O)S(=O)(=O)c2cccs2)c2ccccc12	-20%	15µM*	-4%	-84%	1%	4%
CC1(C)CC(=O)c2ccc(OCc3ccc([N+](=O)[O-])cc3)cc2O1	u	u	2.5µM*	x	2.5µM*	6µM*
Cc1[nH]n2c(=O)cc(-c3ccccc3Cl)nc2c1-c1ccccc1	x	x	x	-4%	x	u
C/C(=N\NC(=O)c1c(Cl)c(C)nn1C)c1cccc(NC(=O)C2CCCC2)c1	-4%	u	-3%	x	2%	17µM*
COc1cc(O)c2c(O)c3c(c4c2c1[C@@]1(C4)C(C)=CCCC1(C)C)[C@H](O)[C@@]1(O)CC(=O)C(C(N)=O)=C(O)[C@]1(O)C3=O	x	x	x	1%[9.22 µM]	x	x

Screening results (PubChem BioAssay)
